# Reference: PubChem BioAssay (NCATS)
# Results filed as inconclusive are left out. A call without a number means that no potency is given here. The source made the active and inactive calls. Unless noted, calls follow the shape of the dose curve; as a rule, active = well fitted curve in the direction sought with a large enough effect; inconclusive = small, poorly fitted or top-dose-only effect, or another doubt; inactive = no such curve, though single readings can be large; an effect the other way counts as inactive or inconclusive. *1 amine or outer side, *2 acyl side, *3 side chain or, on linkers, in order; H or OH if unused. Where a SMILES comes first, the peptide text is derived from it. Bridges are numbered along the chain shown (N, C = ends). Roman numbers before positions name the chains, in order. [ ]: non-standard residue; d: D form. ξ: configuration not given here. Actinocin(9to1) = Cc1c2oc3c(C)ccc(C(=O)[*:1])c3nc-2c(C(=O)[*:2])c(N)c1=O; ξNMeV = CNC(C(=O)O)C(C)C; ξV = CC(C)C(N)C(=O)O; Sar = CNCC(=O)O
# How the values were obtained:
# [1] = Cytotoxicity counterscreen for NFkB agonists and antagonists (AID 624476); conditions: NFkB reporter cell line viability counterscreen; series mostly up to 46.1 µM;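 also: cells exposed to compound for 48 hours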; also: potency is read from the fitted curve at half-maximal effect
# [2] = qHTS Assay for Identification of Small Molecule Agonists for NFkB Signaling Pathway. (AID 624478); conditions: NFkB pathway reporter cell assay, agonist mode, cells co-stimulated with 10 pM TNF alpha; series mostly up to 46.1 µM
# Procedure, shortened: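 NFkB-bla ME-180 cells (beta-lactamase reporter under NFkB response element) were plated overnight, treated with compound plus TNF alpha at 10 pM final (its EC50) for 5 hrs at 37 C, then loaded with LiveBLAzer substrate for 2 hrs.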
# [3] = qHTS Assay for Identification of Small Molecule Antagonists for NFkB Signaling Pathway. (AID 624479; calls by dose curve; also: potency is read from the fitted curve at half-maximal effect); conditions: NFkB pathway reporter cell assay, antagonist mode; series mostly up to 38.3 µM
# [4] = Cell Proliferation Assay against the TMD8 Cell Line (AID 651645); conditions: TMD8 DLBCL cell line proliferation/viability; at 46.1 µM (top of the series) unless noted;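 also: cells exposed to compound for 48 h before reading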
# Procedure, shortened: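 TMD8 cells, 500/well in RPMI with 5% FBS, dosed immediately and grown 48 h at 37 C, 5% CO2. CellTiter-Glo luminescence normalised to DMSO 100% and 9.2 uM bortezomib (final) 0%.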
# [5] = Cell Proliferation Assay against the HBL1 Cell Line (AID 651646); conditions: HBL1 DLBCL cells; at 46.1 µM (top of the series) unless noted;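 also: cells exposed to compound for 48 h before reading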
# Procedure, shortened: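 HBL1 ABC DLBCL cells, 500/well in RPMI with 5% FBS, treated for 48 h at 37C. Viability read by CellTiter-Glo luminescence, normalized to DMSO as 100% and 9.2 uM bortezomib as 0%.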
# [6] = Cell Proliferation Assay against the TMD8 Cell Line (Caspase readout at 16 hrs) (AID 651712); conditions: TMD8 lymphoma cells, caspase activation luminescence; series mostly up to 46.1 µM; also: potency is read from the fitted curve at half-maximal effect
# From the text: One class of targeted therapeutics showing early clinical success in killing of ABC DLBCL lines are small molecule inhibitors of the Bruton tyrosine kinase (BTK) 11. Thus, we chose to investigate what additional compounds, if any, would synergize with the BTK inhibitor Ibrutinib (PCI-32765).
# Prior to any combination assays, using an NCATS developed oncology compound library called the Mechanism of Interrogation Plate (MIPE), two well studied ABC DLBCL lines (TMD8 and HBL1) were screened using a cell viability assay (CellTiterGlo) and a 12-point titration series for each single agent. These initial experiments offered insight into the concentration range that offered the best coverage of activity and non-activity to assure relevant data is generated. In addition to the viability signature associated with this library, we examined the apoptotic response of each agent versus the TMD8 line as judged by caspase 3/7 activation. Activity was assayed at both 8 and 16 hour time-points to gain an appreciation of which agents induced an apoptotic response in a reasonable timeframe from a therapeutic exposure perspective. MIPE was also assayed for single agent viability in a human mesenchymal stem cell (hMSC) line as a surrogate of each library members potential therapeutic index.
# The combination plates were then generated by choosing 20 of the best compounds from this single agent screen and plated in the presence of the BTK inhibitor. The first analysis was carried out using 6x6 dose response blocks for each of the 20 compounds. […] In addition to the cell viability assay, the parallel caspase 3/7 activation and viability in hMSC assays were carried out in the 10x10 format.
# A total of 500 log growing TMD8 cells are seeded per well in 5 uL of a RPMI with glutamine (or Glutamax), without phenol red plus 5% FBS and 1X Pen/Strep into 1536 -solid white high base tissue culture treated Greiner One Bio Plates (789173-F) using a multidrop combi dispenser and a small sterile cassette. Compounds and controls totaling 23nL per well (negative control DMSO and positive control 9.2 uM Bortezomib-final) are immediately added to the plates using a 1536 head pin tool from Kalypsys. The plates are then covered with stainless steel gasket lids from Kalypsys and incubated for either 16 hours at 37C under 95% relative humidity with 5% CO2. After the desired incubation time, the plates are removed and allowed to reach room temperature before 3 uL of the Caspase Glo reagent (Promega) is added using an Aurora Flying Reagent Dispenser Bioraptor. The plates are then spun at 1000 rpms to remove bubbles and incubated for 15 minutes at room temperature before read on a ViewLux using a luminescent filter with a 10 second exposure. The relative luciferase units are used to calculated percent activity using DMSO as 0% and Bortezomib as 100%.
# [7] = Cell Proliferation Assay against the TMD8 Cell Line (Caspase readout at 8 hrs) (AID 651713); conditions: TMD8 lymphoma cells, caspase activation luminescence; series mostly up to 46.1 µM; also: potency is read from the fitted curve at half-maximal effect
# Procedure, shortened: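 TMD8 cells (500/well) in phenol red-free RPMI with 5% FBS were treated with compounds for 8 h at 37C, 5% CO2. Caspase-Glo 3/7 luminescence was read after 15 min at room temperature and normalised to DMSO (0%) and 9.2 uM bortezomib (100%).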
# [8] = target: Glucagon-like peptide 1 receptor (Homo sapiens) (UniProt P43220); test: qHTS of GLP-1 Receptor Agonists: LOPAC Validation (AID 624148); conditions: GLP-1R agonist cell assay; series mostly up to 46.1 µM;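 also: higher luminescence signal means agonism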
# Procedure, shortened: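 HEK293 cells stably co-expressing GLP-1R and a cAMP-responsive luciferase reporter, plated 12 hours before compound, then incubated 4-6 hr at 37 deg C. Luminescence read 12 min after detection reagent.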
# [9] = qHTS of Nrf2 Activators: LOPAC Validation (AID 624149); conditions: Nrf2/ARE reporter cell assay; series mostly up to 46.1 µM
# Procedure, shortened: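 AREc32 cells carrying an ARE-driven firefly luciferase were grown overnight in OPTI-MEM with 5% FBS, then exposed to compounds for 24 hr at 37 deg C. Luciferase signal was read after 30 min with Steady-Glo at RT.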
# [10] = HTS Assay for Allosteric Antagonists of the Human D2 Dopamine Receptor: Hit Validation in HTRF (AID 624455); conditions: Cells stably expressing D1 dopamine receptor, inhibition mode; series mostly up to 46.1 µM;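 also: stable D1 dopamine receptor cell line scored for blocking the D1 response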
# From the text: Dopamine receptors (DARs) are involved in the etiology and/or therapy of a number of neuropsychiatric and endocrine disorders. For instance, all receptor-based antiparkinsonian drugs work via stimulating the D2 DAR subtype whereas all FDA-approved antipsychotic agents are antagonists of this receptor. […] There are three different types of allosteric modulators that we are seeking, two of which will stimulate or augment receptor signaling, allosteric agonists and potentiators, while the third, allosteric antagonists, will attenuate receptor signaling. The present primary screening assay measures compound antagonism after an EC80 addition of dopamine by tracking calcium flux in a […], inducible Hek293 Trex D2 cell line. This assay measures activity of the hits in the D1 HTRF assay.
# NIH Chemical Genomics Center [NCGC]
# NIH Molecular Libraries Probe Centers Network [MLPCN]
# Assay Submitter (PI): David Sibley
# Cells stably expressing the D1 dopamine receptor will be run in an HTRF assay and compounds will be examined for the ability to inhibit the D1 mediated response.
# Glucagon-like peptide 1 receptor (Homo sapiens), sequence (P43220 whole entry, looked up): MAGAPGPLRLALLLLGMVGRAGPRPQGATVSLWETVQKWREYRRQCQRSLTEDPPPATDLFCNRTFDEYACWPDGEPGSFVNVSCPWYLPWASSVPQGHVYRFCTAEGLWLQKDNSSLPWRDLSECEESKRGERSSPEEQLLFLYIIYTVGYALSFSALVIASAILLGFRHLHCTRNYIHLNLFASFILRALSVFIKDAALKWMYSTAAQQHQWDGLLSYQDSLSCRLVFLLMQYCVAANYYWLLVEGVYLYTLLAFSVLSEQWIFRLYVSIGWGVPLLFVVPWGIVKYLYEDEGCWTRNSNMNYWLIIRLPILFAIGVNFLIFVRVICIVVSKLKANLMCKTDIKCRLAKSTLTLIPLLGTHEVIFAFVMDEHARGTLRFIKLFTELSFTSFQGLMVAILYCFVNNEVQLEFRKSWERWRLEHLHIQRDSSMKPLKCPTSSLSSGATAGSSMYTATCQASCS
Compound,Potency [1],outcome [2],Potency [3],viability (% of control) [4],"viability, percent of control [5]",Potency [6],Potency [7],outcome [8],outcome [9],outcome [10]
CC(NC(=O)Cc1cc(F)cc(F)c1)C(=O)NC(C(=O)OC(C)(C)C)c1ccccc1 (centres undefined),inactive,inactive,inactive,90.6%,103%,inactive,inactive,,,
O=c1cc(C2=CC=CC3Sc4ccccc4SC23)oc(N2CCOCC2)c1 (centres undefined),,inactive,,10.5%,31.5%,8.33 µM (active),7.43 µM (active),,,
"Cc1c2oc3c(C)ccc(C(=O)N[C@@H]4C(=O)NC(C(C)C)C(=O)N5CCC[C@H]5C(=O)N(C)CC(=O)N(C)C(C(C)C)C(=O)O[C@@H]4C)c3nc-2c(C(=O)N[C@@H]2C(=O)NC(C(C)C)C(=O)N3CCC[C@H]3C(=O)N(C)CC(=O)N(C)C(C(C)C)C(=O)O[C@@H]2C)c(N)c1=O (some centres undefined) (I: T[ξV]P[Sar][ξNMeV] / II: T[ξV]P[Sar][ξNMeV]; ester I:1-I:C, II:1-II:C; linker I:N-II:N via Actinocin(9to1))",0.0013 µM (active),inactive,0.0119 µM (active),3.49%,21.5%,,,,,
CN1Cc2c(N)cccc2C(c2ccccc2)C1 (centres undefined),,,,,,,,inactive,inactive,inactive
CNC1CCN(C(Cc2cccc(-c3ccncc3)c2)C(=O)c2sc3c(F)ccc(F)c3c2Cl)CC1 (centres undefined),,inactive,inactive,0.928%,0.927%,,,,,
CCCCCCCCCCCCCCCCCCOP(=O)([O-])OC1CC[N+](C)(C)CC1,inactive,inactive,inactive,102% [at 29.8 µM],93.3% [at 29.8 µM],inactive,inactive,,,
CC[C@@H](C(=O)O)C1CC[C@H](C)C([C@@H](C)[C@H](O)[C@H](C)C(=O)[C@H](CC)C2O[C@]3(C=C[C@@H](O)[C@]4(CC[C@@](C)(C5CC[C@](O)(CC)[C@H](C)O5)O4)O3)[C@H](C)C[C@@H]2C)O1 (some centres undefined),,inactive,,2.54%,11.4%,,,,,
Cc1nnc(C(C)C)n1C1CC2CCC(C1)N2CC[C@H](NC(=O)C1CCC(F)(F)CC1)c1ccccc1 (some centres undefined),inactive,inactive,inactive,86.2%,87.3%,inactive,inactive,,,
C[C@@H]1CCN(C(=O)CC#N)C[C@@H]1N(C)c1ncnc2[nH]ccc12,inactive,inactive,,76.9%,97.5%,inactive,inactive,,,
NC(=O)Nc1cc(-c2ccc(CN3CCOCC3)c(F)c2)sc1C(=O)N[C@H]1CCCNC1,0.59 µM (active),inactive,4.73 µM (active),1.45%,10.1%,0.0469 µM (active),,,,
CCC1(O)CC2CN(CCc3c([nH]c4ccccc34)[C@@](C(=O)OC)(c3cc4c(cc3OC)N(C=O)[C@H]3[C@](O)(C(=O)OC)[C@H](OC(C)=O)[C@]5(CC)C=CCN6CC[C@]43[C@@H]65)C2)C1 (some centres undefined),inactive,inactive,inactive,-0.162%,22.9%,,1.32 µM (active),,,
CCOc1cc2ncc(C#N)c(Nc3ccc(OCc4ccccn4)c(Cl)c3)c2cc1NC(=O)/C=C/CN(C)C,37.2 µM (active),inactive,7.49 µM (active),-0.655%,1.48%,,23.5 µM (active),,,
O=C(O)CC/C=C\CC[C@H]1[C@@H](N2CCCCC2)[C@@H](O)C[C@@H]1OCc1ccc(-c2ccccc2)cc1,inactive,inactive,inactive,104%,105%,inactive,inactive,,,
COC(=O)C1=C(C)NC(C)=C(C(=O)OCCCN2CCC(c3ccccc3)(c3ccccc3)CC2)[C@H]1c1cccc([N+](=O)[O-])c1,,inactive,23.7 µM (active),2.99%,1.4%,,,,,
CCC1(Cc2ccc(N)cc2)CCC(=O)NC1=O (centres undefined),inactive,,inactive,97.8% [at 92.2 µM],97.3% [at 92.2 µM],inactive,inactive,,,
CN(NC(=O)CC(=O)NN(C)C(=S)c1ccccc1)C(=S)c1ccccc1,inactive,inactive,inactive,81.1%,60.8%,inactive,inactive,,,
